A short description of test [1]: compound effects on lung adenocarcinoma cell viability – A549, calcein-AM fluorescence, 48 h, basal, profiling panel (AID 1162). Note: test concentration not given here. The following applies: higher = more signal.
Test [2] is described as follows: compound effects on differentiated 3T3-L1 adipocyte viability – cell-based, 3T3-L1 adipocytes, calcein-AM fluorescence, 48 h, basal, profiling panel (AID 1163). Note: test concentration not given here. The note with it: 3T3-L1 adipocytes viability, higher = more signal.
Test [3] can be described thus: compound effects on hepatocellular carcinoma cell viability – HepG2, calcein-AM fluorescence, 48 h, basal, profiling panel (AID 1164). Note: test concentration not given here. The following applies: higher = more signal.
The nature of test [4]: compound effects on multiple myeloma cell viability – MM1S, calcein-AM fluorescence, 48 h, basal, profiling panel (AID 1165).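 Note: viability of MM1S multiple myeloma cells under basal unstimulated conditions; test concentration not given here.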 The following applies: higher = more signal.
The nature of test [5]: calcein-AM signal in unstimulated myeloma cells – cell-based, calcein-AM fluorescence, 48 h, PK04 Diversity Set, profiling panel (AID 1166).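 Note: cells grown under basal conditions without added stimulus; test concentration not given here.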 The following applies: RPMI8226 myeloma viability, higher = more signal.
Test [6] can be described thus: JC-1 mitochondrial signal, unstimulated HepG2 cells – cell-based, JC-1 fluorescence, 24 h, 100 nL compound, profiling panel (AID 1167). Note: test concentration not given here. The note with it: HepG2 mitochondrial potential, higher = more signal.
Test [7] is described as follows: JC-1 mitochondrial signal, unstimulated adipocytes – cell-based, JC-1 fluorescence, 3T3-L1 adipocytes, 24 h, 100 nL compound, profiling panel (AID 1168). Note: test concentration not given here. The note with it: JC-1 mitochondrial fluorescence, higher = more signal, called active from +8 up or from −8 down.
The nature of test [8]: JC-1 mitochondrial signal, unstimulated myeloma cells – cell-based, JC-1 fluorescence, RPMI8226, 24 h, 100 nL compound, profiling panel (AID 1169). Note: test concentration not given here. The note with it: JC-1 mitochondrial potential fluorescence, higher = more signal.
Test [9] in a line: JC-1 mitochondrial signal, unstimulated MM1S myeloma – cell-based, JC-1 fluorescence, 24 h, 100 nL compound, profiling panel (AID 1170). Note: test concentration not given here. The note with it: MM1S mitochondrial potential, higher = more signal.
Test [10] is described as follows: resazurin metabolic signal in A549 cells – cell-based, resazurin fluorescence, 24 h, PK04 Diversity Set, profiling panel (AID 1171). Note: test concentration not given here. The following applies: A549 viability, higher = more signal, called active from +8 up or from −8 down.
The nature of test [11]: resazurin metabolic signal in HepG2 cells – cell-based, resazurin fluorescence, 24 h, PK04 Diversity Set, profiling panel (AID 1172). Note: test concentration not given here. The following applies: HepG2 viability, higher = more signal. (The colour change of resazurin is a common sign of viable cells or microbes.)
Test [12] is described as follows: budding yeast growth changes without added modifier – OD600, strain BY4716, 24 h, basal condition, primary screen (AID 1173). The following applies: S. cerevisiae BY4716 growth, OD600, 24 h; higher = more signal, called active from +8 up or from −8 down.
A short description of test [13]: viability profiling in MM1S myeloma cells – cell-based, resazurin fluorescence, basal, 24 h, PK04 Diversity Set, profiling panel (AID 1174). Note: test concentration not given here. The following applies: higher = more signal, called active from +8 up or from −8 down.
Test [14] addresses Dihydroorotate dehydrogenase (quinone), mitochondrial (Plasmodium falciparum (isolate 3D7)) (UniProt Q08210). Put plainly: inhibition of P. falciparum DHODH – biochemical, C-terminal His tag, absorbance 600 nm, primary screen (AID 1175).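 Note: recombinant parasite enzyme with a five histidine tag at its C terminus; test concentration not given here.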 The following applies: PfDHODH enzyme, DCIP absorbance 600 nm; higher = more signal, called active from +8 up or from −8 down.
Test [15] in a line: inhibition of PAO1 biofilm formation – strain PAO1, LB-PBS medium, absorbance 600 nm, primary screen (AID 1176). Note: test concentration not given here. The note with it: P. aeruginosa PAO1 growth/biofilm, A600, 12 h; higher = more signal.
Test [16] is described as follows: growth modulation of vineyard yeast isolate – strain RM11-1a, OD600, basal, 24 h, primary screen (AID 1177).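 Note: cultures grown under basal conditions with no added stressor; test concentration not given here.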 The note with it: S. cerevisiae RM11-1a growth, OD600, 24 h; higher = more signal, called active from +8 up or from −8 down.
Test [17] is described as follows: growth of efflux-deficient E. coli DRC39 – strain DRC39, OD650, 24 h, E. coli filamentation inducers, primary screen (AID 1178).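 Note: growth measured as culture turbidity by optical density at 650 nm; test concentration not given here.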 The following applies: E. coli DRC39 acrAB, higher = more signal, called active from +8 up or from −8 down.
Test [18] in a line: growth of efflux-deficient E. coli DRC39 – strain DRC39, OD650, 48 h, E. coli filamentation inducers, primary screen (AID 1179).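 Note: screen aims at cell division blockers that make cells filament.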 The following applies: E. coli DRC39 delta-acrAB growth, higher = more signal, called active from +8 up or from −8 down.
Test [19] can be described thus: viability profiling in RPMI8226 myeloma cells – cell-based, resazurin fluorescence, basal, 24 h, PK04 Diversity Set, profiling panel (AID 1180).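 Note: RPMI8826 multiple myeloma cell line at 5000 cells per well; test concentration not given here.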 The note with it: higher = more signal.
For test [20], the target named is E3 ubiquitin-protein ligase XIAP (Homo sapiens) (UniProt P98170). The test is described as follows: small molecules binding XIAP protein – biophysical, small-molecule microarray, fluorescence 635 nm, primary screen (AID 1181).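 Note: score merges 667 nm emission and signal to noise over triplicate slides.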 The following applies: higher = more signal.

Activity calls are given as the source filed them. Unless noted, the rule behind the calls is not given here.

E3 ubiquitin-protein ligase XIAP (Homo sapiens), sequence (P98170 whole entry, looked up): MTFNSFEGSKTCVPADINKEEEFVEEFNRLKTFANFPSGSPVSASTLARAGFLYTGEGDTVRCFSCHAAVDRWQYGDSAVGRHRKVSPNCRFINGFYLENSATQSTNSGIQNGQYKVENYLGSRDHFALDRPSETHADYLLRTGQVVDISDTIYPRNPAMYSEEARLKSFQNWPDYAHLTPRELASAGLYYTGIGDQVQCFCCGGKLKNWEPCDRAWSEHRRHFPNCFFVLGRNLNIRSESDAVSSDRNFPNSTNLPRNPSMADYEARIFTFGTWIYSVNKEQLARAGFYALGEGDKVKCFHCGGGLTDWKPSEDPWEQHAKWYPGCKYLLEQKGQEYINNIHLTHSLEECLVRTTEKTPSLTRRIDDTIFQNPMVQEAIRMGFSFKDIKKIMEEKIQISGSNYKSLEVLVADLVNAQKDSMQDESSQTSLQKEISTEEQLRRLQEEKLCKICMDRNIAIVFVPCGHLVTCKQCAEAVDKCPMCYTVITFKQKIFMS
Dihydroorotate dehydrogenase (quinone), mitochondrial (Plasmodium falciparum (isolate 3D7)), sequence (Q08210 whole entry, looked up): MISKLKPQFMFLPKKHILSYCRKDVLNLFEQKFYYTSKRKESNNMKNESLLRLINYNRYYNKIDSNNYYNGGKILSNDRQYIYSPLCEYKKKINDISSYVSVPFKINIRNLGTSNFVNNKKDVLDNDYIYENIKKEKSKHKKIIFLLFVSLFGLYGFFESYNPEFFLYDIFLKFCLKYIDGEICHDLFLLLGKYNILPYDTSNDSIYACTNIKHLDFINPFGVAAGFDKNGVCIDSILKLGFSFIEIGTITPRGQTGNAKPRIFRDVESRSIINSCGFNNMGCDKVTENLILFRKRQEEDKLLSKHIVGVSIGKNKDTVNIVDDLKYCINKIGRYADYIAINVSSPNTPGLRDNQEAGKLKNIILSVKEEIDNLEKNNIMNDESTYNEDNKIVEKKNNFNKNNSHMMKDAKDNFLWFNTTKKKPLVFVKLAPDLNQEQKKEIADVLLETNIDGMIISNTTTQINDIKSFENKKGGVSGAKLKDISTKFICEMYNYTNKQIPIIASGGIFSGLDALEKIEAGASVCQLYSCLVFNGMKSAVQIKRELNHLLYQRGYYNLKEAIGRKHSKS

In the case of `C=CCOC(=O)[C@H]1[C@@H]2C(=O)O[C@@H](c3ccccc3)[C@@H](c3ccccc3)N2[C@@H](c2ccc(OCCOC(=O)[C@@H]3C[C@@H]4C(=O)N[C@@H](Cc5ccccc5)C(=O)N4[C@@H]3c3ccc(O)cc3)cc2)[C@]12C(=O)Nc1ccccc12`, the z-score in test [1] is 0.137; in test [2], -0.156; in test [3], -0.338; in test [4] it was -1.31; in [5], 0.0712; in test [6] it was -1.37. In addition, the z-score is -0.262 (inactive) in [7]; -0.616 in test [8]; -1.02 in [9]; 0.0598 (inactive) in test [10]; -0.648 in [11]; 1.45 (inactive) in test [12]. Moreover, the z-score was -0.292 (inactive) in test [13]; 3.66 (inactive) in test [15]; 0.818 (inactive) in [16]; -0.631 (inactive) in test [17]; -0.282 (inactive) in test [18]; -0.309 in test [19]. The composite z-score in [14] was -0.139 (inactive); in test [20], 0.144.
`CCOC(=O)C[C@H]1[C@H](OC(=O)c2ccc(-c3ccccc3)cc2)[C@@H](NC(=O)CC(C)C)c2cc(OCCCO)ccc2N1C(=O)Cc1ccc(OC)cc1`: the z-score was -0.39 in [1]; 0.22 in test [2]; -0.114 in [3]; -1.7 in test [4]; -0.194 in [5]; 0.593 in test [6]. Also, the z-score is -1.43 (inactive) in test [7]; 0.908 in test [8]; 0.185 in test [9]; 0.207 (inactive) in test [10]; -0.378 in test [11]; 0.605 (inactive) in test [12]. Besides, the z-score in test [13] is -0.38 (inactive); in test [15], 0.35 (inactive); in test [16] it was -0.154 (inactive); in test [17] it was -0.181 (inactive); in [18], -0.12 (inactive); in test [19], -0.306. Further, the composite z-score in [14] was 0.423 (inactive); in [20] it was -0.274.
Consider `CCC(CC)C(O)C1C=CC2C(=O)N(C)C(=O)C2N1N1CCCCC1` (stereo not given), for which the z-score in test [1] is -0.0236; in test [2], -0.505; in [3] it was -0.502; in [4] it was -0.651; in test [5] it was -0.521; in [6], -1.34. Further, the z-score in test [7] is -0.115 (inactive); in test [8], 0.153; in test [9], -0.557; in test [10] it was 0.0051 (inactive); in test [11], -0.735; in test [12], -0.0172 (inactive). Also, the z-score in [13] was -1.21 (inactive); in test [15], 0.571 (inactive); in [16], -0.266 (inactive); in test [17], -0.652 (inactive); in test [18], -0.686 (inactive); in [19], -1.12. The values for the composite z-score in [14] and in test [20] were -1.17 (inactive) and 0.167, respectively.
As to `CN(C)C(=O)[C@]1(Cc2ccccc2)N=C(c2ccc(OCCCO)cc2)O[C@@H]1c1ccccc1`, the z-score in test [1] is -0.092; in test [2], -0.577; in test [3], 0.846; in [4] it was -0.864; in test [5], -1; in test [6], 0.0944. For the same compound, the z-score in test [7] was 0.193 (inactive); in test [8], -1.11; in test [9] it was -0.192; in test [10], 0.747 (inactive); in [11], 0.0784; in test [12], -1.32 (inactive). Further, the z-score in test [13] was 0.324 (inactive); in [15] it was -0.304 (inactive); in test [16], 0.597 (inactive); in [17] it was -0.809 (inactive); in [18], -0.591 (inactive); in [19] it was -0.247. For the same compound, the composite z-score in test [14] is 0.179 (inactive); in [20], 0.125.
Consider `COC(=O)[C@@]1(CCS(=O)(=O)c2ccccc2)N=C(c2ccc(OCCCO)cc2)O[C@H]1c1ccccc1N=[N+]=[N-]`, for which the z-score was -1.66 in test [1]; 0.81 in test [2]; -0.474 in test [3]; -0.746 in test [4]; 0.206 in test [5]; 0.335 in test [6]. Besides, the z-score in test [7] was -0.852 (inactive); in test [8], -0.687; in [9], -0.426; in [10], -2.02 (inactive); in test [11] it was -0.705; in [12], 0.905 (inactive). The z-score is -2.87 (inactive) in test [13]; 0.246 (inactive) in [15]; 1.09 (inactive) in [16]; 0.399 (inactive) in test [17]; -1.12 (inactive) in test [18]; -1.64 in test [19]. Besides, the composite z-score in test [14] is -0.279 (inactive); in [20], -0.0374.
For `COc1cccc(C[C@H]2C[C@@H](CO[Si](C(C)C)(C(C)C)C(C)C)N3C(=O)[C@@]4(C(C)=O)O[C@@]23[C@@H]2C(=O)N(C)C(=O)[C@@H]24)c1`, the z-score in test [1] is -2.05; in [2], 0.202; in test [3], -0.342; in test [4] it was -1.9; in test [5], -1.38; in [6], -1.64. Further, the z-score in [7] is 1.29 (inactive); in test [8], -0.846; in [9] it was -0.661; in test [10], 0.712 (inactive); in test [11] it was 0.65; in [12], 0.294 (inactive). Further, the z-score in [13] was -0.494 (inactive); in test [15] it was 0.82 (inactive); in test [16], 0.993 (inactive); in test [17] it was -0.493 (inactive); in test [18], -0.638 (inactive); in test [19], -0.334. Also, the values for the composite z-score in [14] and in [20] were 0.0539 (inactive) and 0.0082, respectively.
In the case of `CC1CC/C=C\[C@H]2OC34C=CCN(c5ccc(Cl)cc5)C(=O)[C@H]3N(CCCO)C(=O)[C@]4(C)C2C(=O)O1` (stereo not given in full), the z-score was 0.606 in test [1]; 0.208 in test [2]; -0.865 in test [3]; 1.04 in test [4]; 0.338 in test [5]; -0.713 in test [6]. Further, the z-score is -0.887 (inactive) in test [7]; -0.294 in test [8]; 1.86 in [9]; -0.6 (inactive) in test [10]; -1.08 in test [11]; 1.44 (inactive) in test [12]. In addition, the z-score in test [13] is -0.198 (inactive); in test [15], -0.897 (inactive); in test [16], 0.941 (inactive); in test [17] it was -0.699 (inactive); in [18], -0.801 (inactive); in [19], -0.208. Also, the composite z-score is 1.44 (inactive) in test [14] and -0.151 in test [20].
As for `C=CCC(OC(C)=O)[C@@H]1[C@@H](N(Cc2ccc(-c3cccc(C(F)(F)F)c3)o2)C(=O)c2cccc3ccccc23)c2cc(OCCCO)ccc2N1C(=O)c1ccc2ccccc2c1` (stereo not given in full), the z-score in [1] was 0.281; in test [2] it was 2.03; in [3] it was 0.723; in test [4] it was -0.21; in [5], -1.99; in test [6], 2.7. Further, the z-score in test [7] is -0.689 (inactive); in [8], -0.556; in [9], -0.102; in test [10], -0.453 (inactive); in [11] it was -0.0598; in [12] it was -0.988 (inactive). Moreover, the z-score was -0.416 (inactive) in test [13]; -0.464 (inactive) in test [15]; 0.204 (inactive) in test [16]; 0.807 (inactive) in test [17]; 0.489 (inactive) in test [18]; -0.311 in [19]. Besides, the composite z-score in [14] was -0.0361 (inactive); in test [20] it was -0.04.
On to `CCCC=C(CCC)[C@@H](NS(=O)(=O)c1ccc(Cl)cc1)c1ccccc1`, for which the z-score in [1] was -1.61; in test [2], -0.224; in test [3], -1.42; in [4], -1.18; in [5] it was -3.77; in test [6], -3.69. For the same compound, the z-score was 0.0744 (inactive) in [7]; -0.372 in test [8]; -0.676 in test [9]; 2.17 (inactive) in test [10]; 1.1 in [11]; 0.733 (inactive) in [12]. In addition, the z-score in test [13] is 0.604 (inactive); in test [15] it was 1.97 (inactive); in test [16] it was -0.233 (inactive); in [17], -0.558 (inactive); in test [18], -1 (inactive); in test [19], -0.321. The composite z-score is -0.532 (inactive) in test [14] and 0.102 in test [20].

Source of the values: PubChem BioAssay.
